Assay results: the supplement of paper PMC12632987
Whole data set: some 1,800 sequences, median “median log2 fold change of GCK-ALFA target abundance (FLAG IP / Myc IP barcode read proportion)” near 0.14, cut for the lowest 2% near -0.84. The sample as a whole holds a higher share of the lowest values than the screen did.

T1: TRAF2, Q12933
T1 chain: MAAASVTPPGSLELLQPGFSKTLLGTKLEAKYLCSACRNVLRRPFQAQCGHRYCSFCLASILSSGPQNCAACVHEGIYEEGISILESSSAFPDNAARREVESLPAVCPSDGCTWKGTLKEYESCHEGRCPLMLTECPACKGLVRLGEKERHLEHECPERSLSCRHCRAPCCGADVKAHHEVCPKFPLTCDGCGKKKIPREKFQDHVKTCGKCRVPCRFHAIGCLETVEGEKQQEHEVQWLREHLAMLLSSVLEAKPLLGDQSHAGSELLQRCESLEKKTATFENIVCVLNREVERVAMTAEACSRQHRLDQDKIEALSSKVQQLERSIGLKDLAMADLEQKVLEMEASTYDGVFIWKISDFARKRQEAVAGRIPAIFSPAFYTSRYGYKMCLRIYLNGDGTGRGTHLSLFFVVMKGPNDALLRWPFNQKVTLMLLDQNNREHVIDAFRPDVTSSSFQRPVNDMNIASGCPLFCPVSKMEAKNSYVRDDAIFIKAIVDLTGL

B1: traf2_out_17_162_1551 (protein)
chain: SALEEELERLEEELRRLEEELERLKKELENLEKKSKEELTDLLVEASEARRRARELAERLRELEPLIGEERAGELRERAEEIAEELQRIANKIYKELEKK
B2: traf2_out_20_38_2037 (protein)
chain: SEEEEEEKKLQEVIDVANEALDKYEKKIAEWKAEGKTVEEIAEAAKEEVRRLLEEVGLEEEAEILVEDIDRALSSPDAERLIARILARAVALVKQKELNK
B3: traf2_out_11_169_882 (protein)
chain: EEKEKNRKFNDFALELNDKAKKELLAFAEELAKKLGLDVAEVKAIFEANKNSSLSALAAALIEYFRSKGHEDAAAAVLAKYEELQEKINKEGTKKLKELE
B4: traf2_out_17_178_1712 (protein)
chain: SKEEARKEISAATDEMIDLAEAAATRLLEIARKEGSLSPEELAELERARRLGSARTTLALMERAIPKSKSAEEVQAILDEFRKRYAELSKKIAEALEKYE
B5: traf2_out_20_38_2005 (protein)
chain: SEEEEEERRLKIIIEAANEELDRWEKEIEELKAEGKTVEEIAERAKEEVRRLLTAAGLEEEAEELIAEIDLVLDSPDALDAIARILARAKALVVQKELNK
B6: traf2_out_20_3_2071 (protein)
chain: KELEEEAERELERALELLKRAAELADEETAKRLEELIKRLKASRELSVDDRLVVVSEVRREVLELAEEAKAAGKEELAKELEEAAEALNRAAQLLYDILQ
B7: traf2_out_13_95_1038 (protein)
chain: SKELAEKIMEIADEMEERSLALLEAAKEELADDPEAVAVLTEAKRLAETKGISEALHLLREASAANPEHAARFDALIEELEAIRREAGRKVAKLIKEEEE
B8: traf2_out_15_48_1367 (protein)
chain: DAAAYRAAMNAAADRIIATKDEVKKEVKELAKVASPEVKKKLNEVAKLIEAGAGSQEIIAALKEAAKVASPELKAKLEELAERLRAARREASAIAAAMAK
B9: traf2_out_13_95_1077 (protein)
chain: SKETNEKIMEIADEMLDKVNEVLEELAEKVKDDPEMKAKVEEALHLATHRGINEAIHLLKKLAEENEEYKELLEEAIKKLEEIKEKAGKEVAKLLKEEEE
B10: traf2_out_13_95_1157 (protein)
chain: SAELAKKIMEIADEMLDRSLAVLDALLAKAKAAGKLEAEVAEARHLAETRSINEAIAKLRELAKAHPEFKAELDAAIAELEALRREAGRKVAELIKEEEE
B11: traf2_out_17_162_1532 (protein)
chain: SELEERLRELEEELRELEKRLEELEKELENLENMSKEELSDLLVEASEARRRALELAEELRELRSEIGEERAEELIRRAEEIAERLQRIANKIYEELEKK
B12: traf2_out_17_162_1548 (protein)
chain: GELEERLKELEEELEELERRAEELESLLPELPKLSKEELTDLLVEASEARRRARRLAEEIEKLKEEIGEERAEELRERAEEIAERLQRIANAIYKELEKK
B13: traf2_out_17_162_1490 (protein)
chain: EELEERLRELERRLEELERRLKELEEKLKNIDKLSKEELTDLLVEASEAKREARRLAEELRELRERTGREELEELIRRAEEIAERLQRIANIIYKELEKK
B14: traf2_out_18_3_1898 (protein)
chain: SEEKLKEISEKIDEIIDEVTAKAREVLDWLEKNKPEVKERIAALRADLEAGAGPFGILRELARLAKEAGEEEKAKEIEEFLKEKSKELQELVDEYLELRA
B15: traf2_out_13_95_1133 (protein)
chain: SAETAKKIMEIADKMLDEVEKILEELLKIFEKKGIGVEEIKEALYLARHQSINEAIAKLEELSKKYPEFKEELDKAIEEIKALREKAGKEVAEILKKEKE
B16: traf2_out_1_27_1000 (protein)
chain: STEEERELLRRANREIGRASPEEQVEIIKRTLREALERGIDSPEHIAVVLILMLGDEETRERAIEAAREVLREAGISEEAIERMERRVRSGWERLDRLLA
B17: traf2_out_11_169_815 (protein)
chain: EEAEKNRKINDFALELNDEAKKKLLEHAKKLAKEAGLDVEEVEKIFEENKNKSLSAVAAALIKYFRSKGKEEEAEAVLKKYEELKEEINKKVTEKIKELE
B18: traf2_out_13_95_1055 (protein)
chain: SAETAAKINEIADEALERALALLRAAQEEVADDPAASAVLAEALRLAETRGISEAIHLLREAQAADPAHAERFAALIEELEAIRREAGRRVAEVLKEEKE
B19: traf2_out_18_64_1955 (protein)
chain: SELDEEIDRLVDEMDERRRLRLALARALQARAAADPAWQPLLDYFHAHVNDIGAAGARRMLALLAAGAPPAELRAVMEEDLGEGRELQRRLAELLEKREK
B20: traf2_out_18_117_1787 (protein)
chain: MEREEIIERLKEIAEETGRAASELGKLVLEKWEELTPEEKSEAFDVLADLSEVRREAQLLIIEIEEKNLPIEEAKKRLEELEKRAEEALKRAEEKIKRIK
B21: traf2_out_17_178_1705 (protein)
chain: SKEEARKKISEATDKMIDLAQEAAERLLEIAEREGSLSPEELAELRRARRLGSARTTLALMRRAIPRSRSAEEVRRLVEEFEKEYRELSKIIAEELKKYE
B22: traf2_out_13_95_1155 (protein)
chain: SKELAEKIMEIADRMLDEALAVLDELLAAAKAAGKLEEEVARARHLAEHHSINEAIALLRELAKAHPEFKEELDAAIARLEALRREAGREVAELIKKEKE
B23: traf2_out_13_95_1102 (protein)
chain: SRELAEEIMKIADEMIDKANEILEELLKIAKEKGVAEEEVKEALYLAEHRSIREAIHKLKELAKEYPELKEEFEEAIEKLEKLIEEAGKKVAELIKEEKE
B24: traf2_out_6_166_2459 (protein)
chain: ESETLKEIREIIKELSKYSTEIIVKAFDEVAKKVDEESARILRQLKSAVEQAEKLGLDVETALTATVLGLITLGVPEETLLKLLKEVLKEAKKIAEEKEK
B25: traf2_out_13_95_1054 (protein)
chain: SAETAEKINEIADEALEEALALLEEARAEVADDPEASAVLDEALRLAETKGISEAIHLLEEARAADPAHAERFAALIERLRAIRREAGRKVAEVLKEAEE
B26: traf2_out_14_166_1277 (protein)
chain: MTPEEIERIRKIVDELEPLTDAAVARARAILDKVRDKLSPEDLARVEALLALAARNIGSSAINALREIAKIYKKAGLDEAAAAMQALADELEEKLKKLNK
B27: traf2_out_6_156_2405 (protein)
chain: MLEEIEEETLKEIEELIKELAAASEEKKIAYISKIAGTFYRGLQRARAAGASVEELEAFGKRVLEKTKELLDEEGLPQDVKDLILSSLNAVFDVALAEAR

Molecular target: T1, TRAF2, Q12933
Assay: median log2 fold change of GCK-ALFA target abundance (FLAG IP / Myc IP barcode read proportion) (log2 ratio); each designed protein is fused to an ALFA-tag nanobody in HEK293 cells to bring the named protein to FLAG-tagged glucokinase (GCK); Myc marks an untargeted standard; higher = target protein stabilised (more abundant)
Conditions: target protein: 3xFLAG-MCP-GCK-ALFA reporter; HEK293 landing pad (RPLP)
Summary of the method: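 Sequencing of reverse-transcribed, amplified circular RNA barcodes from anti-FLAG and anti-Myc immunoprecipitates provided the readout for an ALFA-nanobody-fused binder library recombined into HEK293 landing-pad cells. Those cells were induced with 2 μg mL^−1 doxycycline, transfected with a plasmid expressing a FLAG-tagged target and a Myc-tagged standard, and lysed after 48 h. Target abundance is the per-binder median log2 ratio of FLAG to Myc barcode read proportions. Only barcodes at a proportion of ≥10^−7 in both replicates and binders with ≥3 barcodes per replicate were kept, with a 10^−6 pseudocount added before the two replicates were pooled.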
With B1 the “median log2 fold change” value was 0.0543.
With B2 the “median log2 fold change” value was -1.45.
In the case of B3, the “median log2 fold change” value is reported as 0.444.
B4 was tested, and the “median log2 fold change” value was 0.217.
For B5, the “median log2 fold change” value was -1.09.
In the case of B6, the “median log2 fold change” value is reported as 0.112.
With B7 the “median log2 fold change” value was -0.177.
With B8 the “median log2 fold change” value was -0.184.
With B9 the “median log2 fold change” value was -0.0213.
In the case of B10, the “median log2 fold change” value is reported as -0.558.
In the case of B11, the “median log2 fold change” value is reported as 0.0409.
With B12 the “median log2 fold change” value was 0.22.
For B13, the “median log2 fold change” value was -1.17.
For B14, the “median log2 fold change” value was -0.192.
B15 was tested, and the “median log2 fold change” value was -0.0113.
B16 was tested, and the “median log2 fold change” value was 0.155.
In the case of B17, the “median log2 fold change” value is reported as 0.235.
B18 was tested, and the “median log2 fold change” value was 0.257.
With B19 the “median log2 fold change” value was 0.163.
In the case of B20, the “median log2 fold change” value is reported as 0.101.
With B21 the “median log2 fold change” value was -0.521.
In the case of B22, the “median log2 fold change” value is reported as -0.372.
With B23 the “median log2 fold change” value was -0.486.
In the case of B24, the “median log2 fold change” value is reported as 0.077.
With B25 the “median log2 fold change” value was 0.213.
B26 was tested, and the “median log2 fold change” value was 0.354.
In the case of B27, the “median log2 fold change” value is reported as 0.151.
